From PubChem BioAssay (EPA / NIEHS)
Activity calls are given as the source filed them. Rule for the calls: active = hit-call score of the fitted dose curve at least 0.9, where 1 is the maximum; inactive = score below 0.9.

What was measured:
[1] = ATG_CMV_CIS: Attagene CIS-FACTORIAL HepG2 Assay for human CMV (Internal Marker) (AID 2282928); details: HepG2 CMV promoter reporter, transcription factor profiling; actives raise or lower the signal;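 note: endpoint acts as a background internal control marker rather than a target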
Procedure, shortened: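 Fluorescence intensity of RT-PCR-derived reporter fragments, resolved by capillary electrophoresis, gives the signal. HepG2 liver cells bearing transfected cis-element reporters were treated 24 h; activity in either direction was fit relative to DMSO-treated controls.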

[2] = ATG_DR4_LXR_CIS: Attagene CIS-FACTORIAL HepG2 Assay for human Liver X Receptor (LXR), DR4 submotif (AID 2282929); details: HepG2 Attagene DR4 cis-reporter, mRNA transcription; actives raise or lower the signal
Procedure, shortened: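 Transiently transfected HepG2 liver cells; cis-regulated reporters; 24 h dosing. RT-PCR plus CE read-out of reporter mRNA. DMSO baseline, bidirectional curve fitting.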

[3] = target: Aryl hydrocarbon receptor (Homo sapiens) (UniProt P35869); test: ATG_Ahr_CIS: Attagene CIS-FACTORIAL HepG2 Assay for human Aryl Hydrocarbon Receptor (Ahr) (AID 2282930); details: HepG2 AhR cis-factorial reporter transcription; actives raise or lower the signal
Aryl hydrocarbon receptor (Homo sapiens), sequence (P35869 whole entry, looked up): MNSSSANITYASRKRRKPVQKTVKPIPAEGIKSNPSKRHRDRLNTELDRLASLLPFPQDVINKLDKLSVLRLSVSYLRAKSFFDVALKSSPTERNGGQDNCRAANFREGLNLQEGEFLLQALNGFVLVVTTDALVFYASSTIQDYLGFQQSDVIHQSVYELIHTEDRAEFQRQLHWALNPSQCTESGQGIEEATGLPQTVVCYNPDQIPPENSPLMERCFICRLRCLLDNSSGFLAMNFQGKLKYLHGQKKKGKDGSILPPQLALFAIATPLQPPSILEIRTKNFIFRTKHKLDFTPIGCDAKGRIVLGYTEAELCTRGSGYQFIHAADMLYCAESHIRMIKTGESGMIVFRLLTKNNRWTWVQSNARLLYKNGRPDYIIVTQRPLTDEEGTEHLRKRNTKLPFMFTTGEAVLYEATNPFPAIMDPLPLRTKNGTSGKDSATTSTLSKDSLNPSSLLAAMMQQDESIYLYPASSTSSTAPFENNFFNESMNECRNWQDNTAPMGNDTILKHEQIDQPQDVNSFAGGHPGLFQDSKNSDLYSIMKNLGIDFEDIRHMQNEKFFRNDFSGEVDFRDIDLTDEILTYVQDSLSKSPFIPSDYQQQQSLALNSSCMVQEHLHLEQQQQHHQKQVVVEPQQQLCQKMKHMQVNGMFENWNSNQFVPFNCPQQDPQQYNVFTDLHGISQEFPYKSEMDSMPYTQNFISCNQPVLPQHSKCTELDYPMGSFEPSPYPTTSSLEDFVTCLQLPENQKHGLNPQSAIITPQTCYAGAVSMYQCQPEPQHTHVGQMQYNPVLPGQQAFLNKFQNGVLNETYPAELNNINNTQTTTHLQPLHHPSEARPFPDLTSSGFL
Procedure, shortened: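 Transient MRTU transfection of HepG2 → 24 h compound exposure → total RNA, oligo(dT) RT → PCR, 6-FAM extension, HpaI cut → CE fluorescence. DMSO = baseline; bidirectional curve fit.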

[4] = ATG_AP_1_CIS: Attagene CIS-FACTORIAL HepG2 Assay for human Activator Protein 1 (AP-1) (AID 2282931); details: HepG2 Attagene cis-factorial AP-1 reporter mRNA; actives raise or lower the signal
Procedure, shortened: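 We transfected HepG2 cells transiently with a set of cis-regulated reporter transcription units, dosed them for 24 h, and quantified reporter mRNA via RT-PCR and capillary electrophoresis, scoring gain or loss of signal relative to DMSO.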

[5] = ATG_AP_2_CIS: Attagene CIS-FACTORIAL HepG2 Assay for human Activator Protein 2 (AP-2) (AID 2282932); details: HepG2 AP-2 cis-reporter, Attagene transcription factor profiling; actives raise or lower the signal
Procedure, shortened: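 Transiently transfected HepG2 cells are exposed to chemical for 24 h. Reporter transcripts are then measured as fluorescence following RT-PCR and capillary separation, and gain- or loss-of-signal is fitted relative to DMSO.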

[6] = ATG_BRE_CIS: Attagene CIS-FACTORIAL HepG2 Assay for human Bone Morphogenetic Protein (BMP) Response Element (BRE) (AID 2282933); details: HepG2 BMP response element reporter, Attagene transcription factor profiling; actives raise or lower the signal
Procedure, shortened: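 After a 24 h chemical treatment, transiently transfected HepG2 cells were lysed for RNA; reporter transcripts were quantified by fluorescent RT-PCR and capillary electrophoresis, normalised to DMSO.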

[7] = target: Retinoic acid receptor alpha (Homo sapiens) (UniProt P10276); test: ATG_DR5_RAR_CIS: Attagene CIS-FACTORIAL HepG2 Assay for human Retinoic Acid Receptor Alpha (RARE), DR5 submotif (AID 2282934); details: HepG2 Attagene cis-factorial RARE DR5 reporter, mRNA; actives raise or lower the signal
Retinoic acid receptor alpha (Homo sapiens), sequence (P10276 whole entry, looked up): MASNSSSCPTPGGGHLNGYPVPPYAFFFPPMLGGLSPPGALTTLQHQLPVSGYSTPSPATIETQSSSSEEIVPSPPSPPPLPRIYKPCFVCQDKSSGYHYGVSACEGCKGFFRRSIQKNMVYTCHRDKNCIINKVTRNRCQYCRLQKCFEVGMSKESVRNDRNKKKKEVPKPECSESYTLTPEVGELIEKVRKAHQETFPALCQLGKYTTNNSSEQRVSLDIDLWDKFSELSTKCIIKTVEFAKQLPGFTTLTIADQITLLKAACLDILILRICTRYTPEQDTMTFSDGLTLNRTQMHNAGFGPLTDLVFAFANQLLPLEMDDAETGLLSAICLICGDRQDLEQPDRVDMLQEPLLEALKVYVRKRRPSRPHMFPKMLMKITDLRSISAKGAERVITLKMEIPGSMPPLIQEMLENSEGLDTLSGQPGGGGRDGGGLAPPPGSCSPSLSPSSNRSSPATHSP
Procedure, shortened: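 Transient MRTU transfection of HepG2; 24 h compound treatment; TriZol RNA, oligo(dT) RT, PCR, FAM labelling, capillary electrophoresis. Bidirectional fit vs DMSO. Endogenous TF activity at DR5 RARE.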

[8] = target: Transcription factor E2F1 (Homo sapiens) (UniProt Q01094); test: ATG_E2F_CIS: Attagene CIS-FACTORIAL HepG2 Assay for human E2F Transcription Factor 1 (AID 2282935); details: HepG2 Attagene cis-reporter, E2F reporter RNA transcripts; actives raise or lower the signal
Transcription factor E2F1 (Homo sapiens), sequence (Q01094 whole entry, looked up): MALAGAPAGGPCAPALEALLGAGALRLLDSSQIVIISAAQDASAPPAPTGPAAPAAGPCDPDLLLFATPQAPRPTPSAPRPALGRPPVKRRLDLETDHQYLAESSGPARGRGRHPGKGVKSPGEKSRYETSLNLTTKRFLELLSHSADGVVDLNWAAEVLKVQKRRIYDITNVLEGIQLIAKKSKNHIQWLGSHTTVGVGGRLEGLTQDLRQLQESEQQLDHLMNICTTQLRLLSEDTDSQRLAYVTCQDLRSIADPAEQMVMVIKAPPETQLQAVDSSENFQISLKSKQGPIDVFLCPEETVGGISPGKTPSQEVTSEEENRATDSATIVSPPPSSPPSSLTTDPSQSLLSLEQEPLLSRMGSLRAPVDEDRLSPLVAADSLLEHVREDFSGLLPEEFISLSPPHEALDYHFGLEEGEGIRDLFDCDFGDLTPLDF
Procedure, shortened: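 Fluorescent RT-PCR products, digested with HpaI for 2 h at 37 C, are separated by capillary electrophoresis. Source RNA comes from transfected HepG2 cultures treated for 24 h.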

[9] = ATG_E_Box_CIS: Attagene CIS-FACTORIAL HepG2 Assay for human Enhancer Box (E-box) (AID 2282936); details: HepG2 E-box cis-reporter transcription, actives raise or lower the signal
Procedure, shortened: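 Fluorescent reporter fragments separated by capillary electrophoresis gave the signal; mRNA came from HepG2 cells transfected with cis-element reporters and treated 24 h. Curves fitted bidirectionally relative to DMSO controls.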

[10] = ATG_M_61_CIS: Attagene CIS-FACTORIAL HepG2 Assay for M61 Transcription Factor (Internal Marker) (AID 2282937); details: HepG2 Attagene CIS-FACTORIAL M61 internal marker reporter; actives raise or lower the signal
Procedure, shortened: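 Multiplexed reporter mRNA assay, HepG2 human hepatoma cells, 24 h treatment. Signal: FAM-labelled, HpaI-digested RT-PCR fragments by CE. Fit: bidirectional, baseline DMSO.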

[11] = ATG_EGR_CIS: Attagene CIS-FACTORIAL HepG2 Assay for human Early Growth Response 1 (EGR1) (AID 2282938); details: HepG2 Attagene CIS-FACTORIAL EGR reporter mRNA; actives raise or lower the signal
Procedure, shortened: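 Multiplexed cis-reporter system in human hepatoma HepG2 cells, transiently transfected. Cells are dosed for 24 h; reporter transcripts are amplified, fluorescently tagged and sized by capillary electrophoresis, with DMSO as negative control.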

[12] = ATG_M_19_CIS: Attagene CIS-FACTORIAL HepG2 Assay for M19 Transcription Factor (Internal Marker) (AID 2282939); details: HepG2 Attagene CIS-FACTORIAL M19 internal marker reporter; actives raise or lower the signal
Procedure, shortened: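 In this multiplexed cell assay, transiently transfected HepG2 reporter units report endogenous transcription-factor activity; after 24 hours of treatment, labelled reporter cDNA fragments are quantified by capillary electrophoresis and fitted bidirectionally against DMSO.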

[13] = ATG_ERE_CIS: Attagene CIS-FACTORIAL HepG2 Assay for Estrogen Response Element (ERE) (AID 2282940); details: HepG2 ERE cis-reporter, Attagene RNA transcript; actives raise or lower the signal
Procedure, shortened: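 Measuring endogenous transcription factor output, the assay doses transfected HepG2 cells for 24 hours and quantifies reporter transcripts by fluorescent RT-PCR and capillary electrophoresis, with DMSO as baseline.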

[14] = ATG_Ets_CIS: Attagene CIS-FACTORIAL HepG2 Assay for human Erythroblast Transformation Specific (ETS) (AID 2282941); details: HepG2 ETS cis-reporter transcription, actives raise or lower the signal
Procedure, shortened: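 Multiplexed reporter transcript profiling: HepG2, 24 h treatment, total RNA to cDNA, PCR, 6-FAM labelling, HpaI cut, capillary electrophoresis. Gain- or loss-of-signal fitted against DMSO.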

[15] = target: Hepatocyte nuclear factor 3-beta (Homo sapiens) (UniProt Q9Y261); test: ATG_FoxA2_CIS: Attagene CIS-FACTORIAL HepG2 Assay for human Forkhead box A2 (FOXA2) (AID 2282942); details: HepG2 cis-reporter transcription factor activity, 24 h; actives raise or lower the signal
Hepatocyte nuclear factor 3-beta (Homo sapiens), sequence (Q9Y261 whole entry, looked up): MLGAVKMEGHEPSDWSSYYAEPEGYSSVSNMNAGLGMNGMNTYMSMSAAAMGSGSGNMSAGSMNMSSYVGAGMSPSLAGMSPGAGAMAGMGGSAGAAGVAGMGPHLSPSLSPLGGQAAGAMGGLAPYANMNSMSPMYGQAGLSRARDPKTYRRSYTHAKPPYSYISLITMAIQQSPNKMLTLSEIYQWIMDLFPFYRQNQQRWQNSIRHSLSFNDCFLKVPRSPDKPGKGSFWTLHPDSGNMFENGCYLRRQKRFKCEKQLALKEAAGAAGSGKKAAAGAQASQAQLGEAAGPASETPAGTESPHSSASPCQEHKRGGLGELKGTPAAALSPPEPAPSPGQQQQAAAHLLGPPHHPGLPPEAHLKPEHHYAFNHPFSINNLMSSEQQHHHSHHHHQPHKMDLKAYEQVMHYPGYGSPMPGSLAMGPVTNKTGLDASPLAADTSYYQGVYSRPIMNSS
Procedure, shortened: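 Multiplexed cis-element reporter assay in transiently transfected HepG2. Twenty-four hours post-dosing, RNA was reverse-transcribed, amplified, FAM-labelled, HpaI-digested and separated by CE. Activity gain or loss relative to DMSO.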

[16] = ATG_FoxO_CIS: Attagene CIS-FACTORIAL HepG2 Assay for human Forkhead box O (FoxO) (AID 2282943); details: HepG2 Attagene cis-reporter, FoxO element, mRNA; actives raise or lower the signal
Procedure, shortened: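 HepG2, transient MRTU transfection (cis element, endogenous TFs). Dose 24 h. TriZol RNA → oligo(dT) RT → PCR → 6-FAM primer extension → HpaI cut → CE. Gain/loss vs DMSO.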

[17] = ATG_GATA_CIS: Attagene CIS-FACTORIAL HepG2 Assay for human GATA Binding Protein (AID 2282944); details: HepG2 GATA cis-element reporter, Attagene multiplex mRNA; actives raise or lower the signal
Procedure, shortened: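 Measures endogenous transcription factor-driven reporter mRNA in HepG2 cells transiently carrying cis-regulated constructs. 24 h dosing; RNA via oligo(dT) reverse transcription, PCR, HpaI digestion, capillary electrophoresis; fitted relative to DMSO.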

[18] = ATG_GLI_CIS: Attagene CIS-FACTORIAL HepG2 Assay for human Zinc Finger Protein GLI1 (AID 2282945); details: HepG2, Attagene cis-factorial reporter mRNA, GLI element; actives raise or lower the signal
Procedure, shortened: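 Bidirectional curve fits relative to DMSO, using reporter mRNA levels from RT-PCR plus capillary electrophoresis. Cells were HepG2 transiently carrying cis-regulated reporter constructs, harvested 24 h after dosing.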

[19] = target: Bile acid receptor (Homo sapiens) (UniProt Q96RI1); test: ATG_IR1_CIS: Attagene CIS-FACTORIAL HepG2 Assay for human Nuclear Receptor Subfamily 1 Group H Member 4 (NR1H4), IR1 submotif (AID 2282946); details: IR1 reporter transcription, actives raise or lower the signal
Bile acid receptor (Homo sapiens), sequence (Q96RI1 whole entry, looked up): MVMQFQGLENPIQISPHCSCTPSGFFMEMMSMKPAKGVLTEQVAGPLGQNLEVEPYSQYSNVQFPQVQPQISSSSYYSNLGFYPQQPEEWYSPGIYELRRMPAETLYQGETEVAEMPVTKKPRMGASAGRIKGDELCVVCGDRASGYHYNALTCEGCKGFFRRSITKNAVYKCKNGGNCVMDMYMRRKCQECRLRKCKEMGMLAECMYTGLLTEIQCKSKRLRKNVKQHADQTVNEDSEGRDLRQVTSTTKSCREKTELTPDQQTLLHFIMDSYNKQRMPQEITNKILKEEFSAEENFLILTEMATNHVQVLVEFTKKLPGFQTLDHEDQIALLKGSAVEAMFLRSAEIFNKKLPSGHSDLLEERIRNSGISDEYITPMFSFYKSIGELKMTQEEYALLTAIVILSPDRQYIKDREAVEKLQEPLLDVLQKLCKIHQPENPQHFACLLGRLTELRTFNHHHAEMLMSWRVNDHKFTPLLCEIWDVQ
Procedure, shortened: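 HepG2 cells transiently transfected with multiplexed cis-element reporter units read endogenous transcription factor activity. After 24 h compound exposure, reporter mRNA was quantified by RT-PCR, fluorescent labelling, HpaI digestion and capillary electrophoresis; bidirectional fitting versus DMSO baseline.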

[20] = ATG_GRE_CIS: Attagene CIS-FACTORIAL HepG2 Assay for human Glucocorticoid Response Elements (GRE) (AID 2282947); details: HepG2 GRE cis-reporter, Attagene multiplex mRNA; actives raise or lower the signal
Procedure, shortened: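 Multiplexed cis-reporter mRNA induction, HepG2, 24 h post-dose. RT-PCR, FAM-labelled, HpaI-digested amplicons by CE. Bidirectional fit vs DMSO.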

Measured: AC50

CC(c1ccccc1)(c1ccc(O)cc1)c1ccc(O)cc1
active: [2] 11.1 µM | [4] 7.98 µM | [9] 16.9 µM | [11] 12.3 µM | [13] 0.181 µM | [14] 20.1 µM | [19] 15.6 µM
inactive: all other assays above

CCOC(=O)CCN(SN(C)C(=O)Oc1cccc2c1OC(C)(C)C2)C(C)C
active: [2] 100 µM | [4] 151 µM | [6] 163 µM | [19] 100 µM
inactive: all other assays above

C=CC(=O)OCC(COC(=O)C=C)(COC(=O)C=C)COC(=O)C=C
active: [1] 8.92 µM | [2] 3.12 µM | [4] 33.4 µM | [5] 33.4 µM | [9] 7.14 µM | [11] 8.31 µM | [14] 33.4 µM | [16] 8.71 µM | [19] 12.2 µM
not listed: [20]
inactive: all other assays above
